The results in this text go back to PubChem BioAssay (NCI).

For the assay, the system named is HL-60(TB) leukemia. Put plainly: NCI-60 one-dose screen, 48 h (100 = growth as untreated, 0 = no growth, -100 = all killed). Particulars: 10 µM unless noted.

The panel holds about 83,000 compounds, 20% with a hit somewhere; the sample as a whole holds those more often.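 Cell lines were cultured in 96-well plates, exposed to a single compound concentration, and assessed for percent growth 48 hours later.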 A number with no mark means an inactive call. Activity calls are given as the source filed them. The calls were made as follows: active = growth percent below 10; inactive = the rest.

In the case of `CSc1ccc(-c2n[nH]nc2-c2cc3ccccc3s2)cc1`, the growth is 38%.
On to `Cc1[nH]ccc2cc3nc4ccccc4c3cc12`, for which the growth was 16.4%.
In the case of `Cc1cccc(OCC(O)CN2CCN(c3ccc(Cl)cc3)CC2)c1` (stereo unspecified), the growth is 97.9%.
With `C=C1C(=O)O[C@H]2[C@H]1CC/C(Cn1cc(CNCCc3c[nH]c4ccc(Cl)cc34)nn1)=C\CC[C@@]1(C)O[C@@H]21`, the growth is -55.2% (active).
With `O[C@H]1[C@H]2c3cc4c(cc3CN3CCC(=C[C@@H]1O)[C@H]23)OCO4` the figure was 5.02% (active).
Turning to `O=C(O[C@@H]1Cc2c(O)cc(O)cc2O[C@@H]1c1cc(O)c(O)c(O)c1)c1cc(O)c2c(c1)OCO2`, the growth is 91.1%.
In the case of `COc1ccc2c(c1)C(c1c[nH]c3ccccc13)(c1c[nH]c3ccccc13)CCO2`, the growth is 41.2%.
With `FCc1nc2nc(Cl)c(Cl)nc2[nH]1`, the growth was 102%.
The figure for `C/C=C/CSC(C)(C)C(=O)NC` is 98.7%; for `Cn1nc(N)c2cc([C@@H]3Nc4ccc5[nH]ncc5c4[C@H]4C5CCC(C5)[C@@H]34)ccc21` (stereo partly specified) it is -16.6% (active).
On to `C=C1C(=O)O[C@H]2[C@H]1CC/C(COC(=O)/C=C\C(=O)O)=C\CC[C@@]1(C)O[C@@H]21`, for which the growth was 105%.
As for `COC12C=C/C(=C(/C(=O)OCc3ccccn3)C(=O)CCCCCCCCC3(OC)C=C/C(=C(/C(=O)OCc4ccccn4)C(=O)CCCCCCCC1)O3)O2`, the growth was -19% (active).
With `CC1O[C@@H](OC2[C@H](OC(=O)/C=C/c3ccc(O)c(O)c3)C(COC3O[C@H](C)C(O)C(O)[C@@H]3O)O[C@@H](OCCc3ccc(O)c(O)c3)[C@H]2O)[C@@H](O)C(O)[C@H]1O` (stereo partly specified) the figure was 103%; with `O=c1c2cccc3c(Nc4ccc(Br)cn4)ccc(c32)c2nc3ccccc3n12`, 128%; with `CN(C)c1ccc(/C=N/Nc2nnc3n2N=C(c2ccc(Cl)cc2)CS3)cc1`, 91.4%.
Take `Cc1c(Cl)cccc1C(=O)Nc1nc2c(s1)CN(C(=O)Nc1cccc(C(F)(F)F)c1)CC2`: the growth was 6.4% (active).
As to `O=C(O)COc1c(Cl)cc([N+](=O)[O-])cc1Cl`, the growth was 87.1%.
In the case of `O=c1[nH]cnc2c1C(c1ccc(Br)cc1)c1sc3c(F)cccc3c1O2` (stereo unspecified), the growth was 99.4%.
For the compound `NN1CCOC(c2ccccc2)C1` (stereo unspecified), the growth was -22.4% (active).
With `COc1cc(/C=N/Nc2ccccc2F)cc(OC)c1OC` the figure was 90.1%; with `COc1ccc(-c2nnc(SCC(=O)Nc3ccc(/C(C)=N\O)cc3)n2-c2ccccc2)cc1OC`, 77.3%.
Consider `COc1cc(CCNc2nc3cc(N)cc(N)c3nc2-c2ccccc2)cc(OC)c1`, for which the growth was -66.1% (active).
For `CCCCCCCCCCC(=O)CCCCCCCCCC`, the growth is 95.4%.
As for `O=C(Cn1c2ccccc2c2ccncc21)N/N=C/c1cc(O)c(O)c(O)c1`, the growth was 85.1%.
For the compound `Fc1cccc(CNc2c3ccccc3nc3ccccc23)c1`, the growth was 47%.
For `O=C1c2cccc3cccc(c23)C(=O)N1CCCCCN1CCN(CCCCCOc2ccc(-c3nc4ccc(N5CCOCC5)cc4[nH]3)cc2)CC1`, the growth is 3.01% (active).
Regarding `COc1cc(C2C=C(c3ccc(Cl)c(Cl)c3)N=C3SC(C)=CN32)cc(OC)c1OC` (stereo unspecified), the growth is 61.6%.
Turning to `COc1cc2c(c(OC)c1OC)-c1ccc(NN(C(=O)c3ccccc3)C(=O)c3ccccc3)c(=O)cc1[C@@H](NC(C)=O)CC2` (tested in a mixture with another compound), the growth is -1.35% (active).
As for `CN1CCN(c2ccc3nc(-c4ccc5nc(-c6ccc(C(F)(F)F)cc6)[nH]c5c4)[nH]c3c2)CC1`, the growth is 23.9%.
As to `COc1cc2nc3sc(C(=O)Nc4ccc(C(=O)OC(C)C)cc4)c(C(=O)Nc4ccc(Cl)cc4C)n3c(=O)c2cc1OC`, the growth is 90.2%.
As for `O=C1NC(=O)c2ncccc21`, the growth is 115%.
For the compound `CC1(C)N=C(N)N=C(N)N1c1ccc(OCC(=O)Nc2ccccc2)c(Cl)c1`, the growth was 13.8%.
Turning to `COc1ccccc1/C=N/NC1=NC2C(N1)N(C)C(=O)N2C` (stereo unspecified), the growth is 107%.
Take `O=C1CCC(N2C(=O)c3cccc(NCCCCCCOc4ccc(Nc5nccc(Nc6ccccc6)n5)cc4)c3C2=O)C(=O)N1` (stereo unspecified): the growth is 87.2%.
For the compound `Cc1ccc2c3c(cccc13)-c1ccccc1C2=O`, the growth was 99%.
In the case of `CCOc1c(C#N)nnc2c(C#N)c(NC(=O)c3ccccc3)nn12`, the growth is 104%.
